Screening results: PubChem, National Center for Advancing Translational Sciences (NCATS)
In the library only some 10% were active in any assay of this set; here they are far more common.
G9a inh – qHTS Assay for Inhibitors of Histone Lysine Methyltransferase G9a | Histone-lysine N-methyltransferase EHMT2 (Homo sapiens), Q96KQ7 | G9a H3K9 monomethylation, AlphaScreen, 2 h | Potency, µM (doses to about 102 µM), for inactives: top-dose activity, negative = inhibition, hits mostly inhibitors | hit rate 8.8% among 350,000; further: on the % scale 0 is the no-effect control and ±100 the full control effect; nearly all actives have a fitted effect of over 75% in size
Target sequence (Q96KQ7 913-1193 limits assumed): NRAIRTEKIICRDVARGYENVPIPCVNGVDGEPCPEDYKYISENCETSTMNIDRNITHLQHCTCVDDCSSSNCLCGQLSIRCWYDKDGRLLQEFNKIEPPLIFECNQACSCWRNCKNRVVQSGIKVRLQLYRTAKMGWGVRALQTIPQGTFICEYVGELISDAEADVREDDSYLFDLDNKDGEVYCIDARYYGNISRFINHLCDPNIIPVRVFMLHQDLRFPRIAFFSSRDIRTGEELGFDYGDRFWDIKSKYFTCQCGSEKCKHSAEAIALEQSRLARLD
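G9a (20 nM) was preincubated 15 min with compound, then reacted 2 h at room temperature with 500 nM biotin-H3K9 peptide and 20 µM SAM. Monomethyl-H3K9 detected by AlphaScreen using anti-H3K9me1 antibody.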
JMJD2A Tudor – qHTS Assay for Inhibitors of JMJD2A-Tudor Domain | Lysine-specific demethylase 4A (Homo sapiens), O75164 | AlphaScreen JMJD2A-Tudor / H3K4me3 peptide binding | Potency, µM (series often up to 114 µM), without a hit: at the top dose activity change, negative = inhibition, hits mostly inhibitors | hit rate 4.4% among 390,000; further: on the % scale 0 is the no-effect control and ±100 the full control effect; nearly all actives have a fitted effect of over 50% in size
HP1b binding inh – HTS for Inhibitors of HP1-beta Chromodomain Interactions with Methylated Histone Tails | Potency, µM (series often up to 114 µM), for inactives: top-dose activity change, negative = inhibition, actives largely listed as inhibitors | Chromobox protein homolog 1 (Homo sapiens), P83916 | hit rate 0.56% among 390,000 | AlphaScreen HP1-beta / biotin-H3K9me3 peptide binding; further: nearly all actives have a fitted effect of over 70% in size
Target sequence (P83916 whole entry, looked up): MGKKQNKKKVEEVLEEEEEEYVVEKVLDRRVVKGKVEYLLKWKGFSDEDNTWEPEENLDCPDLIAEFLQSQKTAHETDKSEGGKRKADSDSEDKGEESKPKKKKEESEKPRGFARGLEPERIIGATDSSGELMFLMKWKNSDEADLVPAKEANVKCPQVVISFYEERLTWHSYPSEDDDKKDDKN
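HP1-beta protein (50 nM final) preincubated 30 min at room temperature with biotinylated H3(1-18)K9me3 peptide (50 nM) in PBS pH 7.4, 0.01% Tween-20, then compound added for 30 min. AlphaScreen streptavidin donor/nickel chelate acceptor beads (10 ug/mL final), 30 min dark, luminescence read.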
BAZ2B block – qHTS Assay for Inhibitors of BAZ2B; Potency, µM (highest dose often 114 µM), without a hit: top-dose activity change, negative = inhibition, usual class: inhibitors; AlphaScreen BAZ2B-H3K14Ac peptide displacement; Bromodomain adjacent to zinc finger domain protein 2B (Homo sapiens), Q9UIF8; hit rate 4.4% among 360,000; further: on the % scale 0 is the no-effect control and ±100 the full control effect; nearly all actives have a fitted effect of over 60% in size
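BAZ2B (50 nM) with biotin-H3(5-23)K14Ac peptide (50 nM) in PBS pH 7.4, 0.01% Tween-20, preformed 30 min, then compound 30 min at room temperature; top concentration 110uM. AlphaScreen streptavidin donor/nickel chelate acceptor beads (10 ug/mL final), 20 min dark, signal read.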
GLS inh – qHTS for Inhibitors of Glutaminase (GLS); Glutaminase kidney isoform, mitochondrial (Homo sapiens), O94925; GLS enzymatic activity, qHTS titration; Potency, µM (series often up to 45.5 µM), without a hit: at the highest dose activity change, negative = inhibition, actives largely listed as inhibitors; hit rate 0.21% among 410,000; further: on the % scale 0 is the no-effect control and ±100 the full control effect
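Coupled fluorescence readout: glutamate oxidase/HRP/Amplex Red detect glutamate formed by hKGA from L-glutamine (1 mM solution added). Buffer 45 mM KH2PO4 pH 8.2, 0.02% Tween-20; reads at t0 and 30 min RT.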
The depositor's hits bear a star; u = inconclusive; x = no result shown; [ ] = remark or other dose. The call rests on the fitted dose curve; in most records, active means well fitted curve in the direction sought with a large enough effect; inconclusive means small, poorly fitted or top-dose-only effect, or another doubt; inactive means no such curve, though single readings can be large; an effect the other way counts as inactive or inconclusive. Potency means the concentration at half of the fitted maximal effect.

SMILES	G9a inh	JMJD2A Tudor	HP1b binding inh	BAZ2B block	GLS inh
CC(=O)Nc1ccc(S(=O)(=O)NNC(=O)c2ccc3c(c2)OCO3)cc1	76%[12.7 µM]	11µM*	24%	16%	1%
O=c1[nH]c(-c2ccc(F)cc2)nc2c1sc(=S)n2-c1ccccc1	40µM*	u	18%	50µM*	u
CCN(CC)C1=CC(=O)OC12CCCCC2	3.5µM*	32µM*	-23%	-6%	0%
CN(C(=O)C1CCCO1)c1nnc(-c2cnccn2)s1 (stereo not given)	-7%	-4%	45%	-3%	3%
COc1ccc(Nc2nc(N)nc(CSC(=S)N3CCOCC3)n2)cc1	-5%	-25%	22%	-17%	2%
COc1ccc2oc(=O)c(C(=O)N3CCN(C(=O)c4ccccc4)CC3)cc2c1	0%	-6%	22%	3%	-2%
NC(=S)NNc1ccc(Cl)c(Cl)c1	13µM*	u	-13%	u	27%
CCCCC(=O)NCCc1c(Cc2ccccc2)[nH]c2ccccc12	13µM*	x	x	x	x
CCOc1cc(N2CCOCC2)c(OCC)cc1NC(=O)C(C)Oc1ccccc1 (stereo not given)	x	35µM*	-17%[57 µM]	x	22%
Cc1cc(C)n(-c2nc3ccccc3nc2Nc2ccc(N(C)C)cc2)n1	1.8µM*	11µM*	8.9µM*	3.2µM*	2%
CC(C)C1Oc2cc3oc(=O)ccc3cc2C1=O (stereo not given)	79µM*	1%	33%	-12%	3%
Cc1ccc(Cl)cc1NC(=O)NCc1cccnc1	x	7%	32%	-1%	-16%
O=C(NCCN1CCOCC1)C1CCN(S(=O)(=O)N2CCCCC2)CC1	-20%	-5%	29%	-3%	-4%
COc1cc(C2Nc3cc(Cl)c(S(N)(=O)=O)cc3S(=O)(=O)N2)cc(OC)c1OC (stereo not given)	-8%	-13%	10%	13%	28%
CC(/C=C/c1ccc(N(C)C)cc1)=N\N=C(/N)SC1CC(=O)N(c2ccc(C(=O)O)cc2)C1=O (stereo not given)	u	32µM*	u	50µM*	24%
COCCCn1c(C(=O)N2CCOCC2)cc2c(=O)n3ccccc3nc21	49%	-2%	26%	-9%	11%
O=C(CN1C(=O)/C(=C2/SC(=S)N(CCS(=O)(=O)O)C2=O)c2ccccc21)Nc1cccc(Br)c1	x	45µM*	50µM*	x	-17%
Cc1cc([N+](=O)[O-])nn1CC(=O)N/N=C/c1ccccc1O	51%	-32%	26%	-30%	20%
C=CCc1ccc(OCC(O)CN2CCCCC2)c(OC)c1 (stereo not given)	u	-20%	28%	-2%	0%
Cc1ccc(NC(=O)C(=O)NCC(c2cccnc2)N2CCN(Cc3ccccc3)CC2)cc1C (stereo not given)	-3%[59 µM]	-13%	18%	-1%	-4%
CCOCCCNC(=O)c1cc2c(=O)n(C)c3ccccc3c2n1C	10µM*	-13%	17%	-8%	1%
COc1cccc(N2CC(NC(=O)COc3ccc4ccccc4c3)CC2=O)c1 (stereo not given)	-1%[59 µM]	-12%	25%	-1%	-1%
CCOc1ccccc1CNC(=O)CCn1cccn1	9%[59 µM]	-8%	15%	-6%	-2%
COC(=O)C1=C(C)NC(C)=C(C(=O)O[C@@H]2CCCN(Cc3ccccc3)C2)[C@@H]1c1cccc([N+](=O)[O-])c1	x	45µM*	u	x	9%
COc1ccccc1CNC(=O)c1ccc(N2CCCC2)c(NC(=O)NCc2ccc(F)cc2)c1	32%[59 µM]	-5%	67%	18%	8%
SMILES	G9a inh	JMJD2A Tudor	HP1b binding inh	BAZ2B block	GLS inh
CCOC(=O)c1cnn(-c2ccc(C(=O)Nc3cc(OC)c(OC)c(OC)c3)cc2)c1N	u	-12%	25%	-13%	1%
Clc1ccc(Cc2ccccn2)cc1	-14%[0.501 µM]	3%	49%	21%	2%
Cc1cc(=O)[nH]c(NN=Cc2cc(Br)ccc2O)n1	x	79µM*	17%	x	5%
O=C(O)c1ccc(NNC(=S)Nc2cc(C(F)(F)F)ccc2Cl)cc1	35µM*	-33%	-6%	u	2%
O=C(NCc1ccc(Cl)cc1)c1cc2ccccc2oc1=O	x	-28%	3%	24%	9%
O=C(NCc1ccc(Cl)cc1)C1CCN(C(=O)Cc2ccccc2)CC1	-5%	-5%	33%	50µM*	-8%
O=C(c1ccc([N+](=O)[O-])cc1)c1cc2ccc(O)cc2oc1=O	50µM*	-12%	14%	-25%	6%
CCCCNC(=S)NNc1c(Cl)cc(Cl)cc1Cl	25µM*	40µM*	-33%	x	-4%
COc1ccc2c(c1)Cc1sc(NC(=O)c3cccc(C)c3)nc1-2	u	u	3%	u	9%
COc1cccc(C(=O)NC2CCN(CC(=O)NCc3ccccc3OC)CC2)c1	19%[59 µM]	-18%	15%	-4%	4%
CCSc1nnc2c(n1)OC(c1ccc(C)s1)Nc1ccccc1-2 (stereo not given)	5%[59 µM]	-12%	9%	-17%	-6%
CCOC(=O)C1=C(C)N=c2s/c(=C/c3ccc(OCC(=O)O)cc3)c(=O)n2C1c1ccc(F)cc1 (stereo not given)	u	79µM*	-16%	u	-10%
O=c1c(O)c(-c2cccs2)oc2ccc(Cl)cc12	98%[59 µM]	41%	76%	76%	24%
CCC(CO)Oc1cc(NCc2cccc(C)c2)c2ncn(C(C)C)c2c1 (stereo not given)	x	u	30%	x	21%
CC(=O)N1CCC(=NNS(=O)(=O)c2cccc([N+](=O)[O-])c2)CC1	10µM*	-17%	51%	-1%	1%
Cc1cn2c(=O)c(S(=O)(=O)NCCc3ccccc3)c(C)nc2s1	-5%[59 µM]	2%	34%	-11%	-12%
COc1ccc(Cl)cc1Nc1sc(C(=O)c2ccccc2)c(N)c1C(=O)Nc1ccccc1	16µM*	u	u	u	2%
Cc1ccc2sc(N3CCN(CCNC(=O)c4ccco4)CC3)nc2c1C	45µM*	u	-13%	u	10%
Cc1ccc(C)c2c1c1ccccc1n2C	x	7%	33%	-4%	6%
Cn1ccnc1SC(=O)N1c2ccccc2Sc2ccccc21	u	20µM*	3%	u	0%
COc1ccccc1NCC(O)Cn1c2ccccc2c2ccccc21 (stereo not given)	u	40µM*	u	40µM*	0%
O=C(NCCN1CCOCC1)C1CCN(Cc2ccccc2O)CC1	22µM*	1.4µM*	u	45µM*	22%
CCOc1ccc(N2C(=O)CC(SCc3nc4ccccc4[nH]3)C2=O)cc1 (stereo not given)	x	-4%	30%	-3%	0%
O=C(CNC(=O)C1CCCCC1)OCC(=O)c1ccc([N+](=O)[O-])cc1	x	-13%[57.1 µM]	23%[57 µM]	x	x
Cc1occc1C(=O)N1CCCC(Nc2ccc(C(C)C)cc2)C1 (stereo not given)	40µM*	u	-11%	u	3%
